From publication PMC5540273 (PLoS ONE, 2017)

Key:
Conditions in all cases: concentration: 1 μM, replicates: in singlicate; n = 1
SIK2 = test system: SIK2
SIK = test system: SIK
SLK = test system: SLK
SNARK = test system: T1, SNARK
T1 construct: gene NUAK2

SNRK = test system: SNRK
SRC = test system: SRC
SRMS = test system: SRMS
SRPK1 = test system: SRPK1
SRPK2 = test system: SRPK2
SRPK3 = test system: SRPK3
STK16 = test system: STK16
STK33 = test system: STK33
STK35 = test system: STK35
STK36 = test system: STK36
STK39 = test system: STK39
SYK = test system: SYK
SgK110 = test system: SgK110
TAK1 = test system: T2, TAK1
T2 construct: gene MAP3K7

TAOK1 = test system: TAOK1
TAOK2 = test system: TAOK2
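Further: KINOMEscan kinase panel screen.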

SMILES	%Inh (SIK2) [%]	%Inh (SIK) [%]	%Inh (SLK) [%]	%Inh (SNARK) [%]	%Inh (SNRK) [%]	%Inh (SRC) [%]	%Inh (SRMS) [%]	%Inh (SRPK1) [%]	%Inh (SRPK2) [%]	%Inh (SRPK3) [%]	%Inh (STK16) [%]	%Inh (STK33) [%]	%Inh (STK35) [%]	%Inh (STK36) [%]	%Inh (STK39) [%]	%Inh (SYK) [%]	%Inh (SgK110) [%]	%Inh (TAK1) [%]	%Inh (TAOK1) [%]	%Inh (TAOK2) [%]
O=C(O)COc1ncnc2cc(-c3ccc4[nH]ncc4c3)sc12	0	8	0	13	11	0	8	0	0	1	12	0	0	0	0	0	0	28	0	0
Fc1cccc(COc2nnc(-c3ccc4c(c3)CCO4)o2)c1	0	0	0	0	0	0	5	0	0	7	7	2	4	7	0	0	0	7	0	0
Cc1cc(N2Cc3ccccc3C2)nc(Nc2ccc(S(=O)(=O)N3CCOCC3)cc2)n1.Cl [GSK1669917]	0	0	0	10	0	0	0	0	0	0	0	0	0	4	0	35	0	0	0	0
Cl.Oc1ccc(-c2nc(-c3ccccc3)[nH]c2-c2ccncc2)cc1 [SB-428218]	0	0	28	0	5	33	7	0	0	3	16	0	0	0	0	24	0	0	0	0
O=c1cc(N2CCOCC2)nc2n(Cc3cccc(Cl)c3Cl)ccn12 [GSK2286295]	0	0	17	0	0	3	0	34	0	0	5	0	0	43	0	32	0	5	0	0
Cc1csc(-c2nc(Nc3ccncc3)c3ccccc3n2)n1 [GW869640]	1	4	22	26	20	8	25	0	0	39	17	18	0	0	0	2	8	25	36	16
Fc1cc(Cl)ccc1Nc1ccnc2cc(I)ccc12 [GW551191]	49	29	0	0	0	0	0	7	0	8	9	0	57	0	15	0	4	0	0	0
Cc1c(O)cccc1Nc1ccnc2ccc(C(F)(F)F)cc12.Cl [GW466413]	0	0	8	0	0	79	1	21	0	0	0	0	0	0	3	0	0	0	0	0
Cc1cc(NCC(c2ccccc2)c2ccccc2)nc(NCc2ccc(C(F)(F)F)cc2)n1 [GW497681]	0	0	0	0	0	0	0	0	22	0	18	0	0	0	0	0	0	0	0	0
Cc1cccc(-c2nc(-c3ccc(S(C)(=O)=O)cc3)sc2-c2ccnc(NCCc3ccccc3)c2)c1	11	7	7	0	7	0	0	0	23	0	13	0	9	11	1	0	9	0	0	12
